Activity calls are given as the source filed them. Rule for the calls: active = hit-call score of the fitted dose curve at least 0.9, where 1 is the maximum; inactive = score below 0.9.
molecular target: Estrogen receptor (Homo sapiens) (UniProt P03372); assay: CCTE_Deisenroth_AIME_384WELL_LUC_Shift: CCTE's 384-well Estrogen Receptor Transactivation Assay with AIME metabolic competence data shift (ERTA luciferase; difference in metabolism positive and negative), Deisenroth Lab (AID 2284041);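 note: shift is response with S9 minus without S9 so positive means metabolism raised ER signal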
Sequence (P03372 whole entry, looked up): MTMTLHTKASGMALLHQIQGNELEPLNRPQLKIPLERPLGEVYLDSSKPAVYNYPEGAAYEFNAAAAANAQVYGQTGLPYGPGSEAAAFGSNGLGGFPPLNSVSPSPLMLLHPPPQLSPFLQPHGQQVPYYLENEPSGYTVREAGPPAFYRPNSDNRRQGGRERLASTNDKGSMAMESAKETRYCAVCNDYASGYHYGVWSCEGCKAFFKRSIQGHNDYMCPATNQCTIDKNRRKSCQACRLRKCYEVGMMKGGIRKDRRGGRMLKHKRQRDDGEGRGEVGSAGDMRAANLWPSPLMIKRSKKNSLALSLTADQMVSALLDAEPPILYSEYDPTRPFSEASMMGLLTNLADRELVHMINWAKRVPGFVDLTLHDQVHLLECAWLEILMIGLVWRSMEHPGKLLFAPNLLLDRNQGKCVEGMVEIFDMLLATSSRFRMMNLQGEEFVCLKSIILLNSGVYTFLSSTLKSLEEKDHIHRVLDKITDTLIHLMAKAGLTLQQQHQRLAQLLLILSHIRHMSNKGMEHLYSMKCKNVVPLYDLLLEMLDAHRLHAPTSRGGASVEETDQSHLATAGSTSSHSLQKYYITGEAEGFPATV
Description: CCTE_Deisenroth_AIME_384WELL (AIME metabolism assay) is a cell-based, single-readout assay that uses VM7Luc4E2, a human mammary gland/breast cell line, with measurements taken at 24 hour after chemical dosing in a 384-well plate.CCTE_Deisenroth_AIME_384WELL_LUC_Shift is one of two analysis components calculated from the CCTE_Deisenroth_AIME_384WELL assay. […] AIME is optimized to impart phase I hepatic metabolism using phenobarbital/beta-naphthoflavone induced hepatic S9 from male Sprague Dawley rats. Parent chemicals are incubated for 2 hours in the AIME assay prior to transfer to the VM7Luc ERTA assay plate. […] The metabolic curve shift response is defined as the pairwise difference between the positive (AEID 2488) and negative (AEID 2490) normalized response values at each concentration for a given chemical across replicate experiments. The pairwise differences form the basis for a concentration-response curve. Standard curve fit analysis identfiied chemicals where the calculated shift was greater than the shift-derived baseline cutoff. A positive hit designation in this endpoint indicates a significant shift trend in the positive direction for bioactivation.
The AIME procedure consists of a preparative "pre-stamping" step using a barium chloride/poly-L-lysine (PLL) solution followed by "stamping" the lid in alginate-hepatic S9 (metabolism positive) or alginate-water (metabolism negative) to form microspheres. Once stamping is completed, the AIME lids are placed in duplicate microplates (metabolism positive or negative) containing chemical solutions and incubated for two hours to facilitate metabolic reactions. The conditioned medium, containing parent chemical or metabolites, is then transferred to the cell-based VM7Luc Estrogen Receptor Transactivation Assay (ERTA) for 24 hours. A typical experimental design tests a 10-point concentration series (0.002 - 200 uM) for 8 compounds (96-well format)1 or 32 compounds (384-well format)2 in single technical replicate. AIME assay controls include trans-stilbene (bioactivated control) and ethylparaben (bioinactivated control). ERTA assay plate controls include 17-beta estradiol (positive control) and DMSO (solvent control). Experiments typically comprise a minimum of four experimental replicates (n=4).

SMILES | outcome
OCc1ccccc1 | inactive
C[C@@H](Oc1ccc(CNC(=O)c2cccnc2Oc2ccc3c(c2)OCO3)c(F)c1)C(=O)O | inactive
CC(C)CC(C)O (stereo unspecified) | inactive
O=C1CN(N=Cc2ccc([N+](=O)[O-])o2)C(=O)N1 | inactive
c1ccc(C(O[C@@H]2CCCN(CCc3ccc4c(c3)OCO4)C2)c2ccccc2)cc1 | inactive
OCC(CO)(CO)CO | inactive
CCc1cccc(CC)c1N | inactive
CCCCOC(=O)c1ccccc1 | inactive
CC(=O)c1ccccc1 | inactive
CCOC(N)=O | inactive
c1ccc2c(c1)-c1cccc3c1c-2cc1ccccc13 | inactive
CCn1nc(C)c2c1C(=O)NCC(c1ccc(O)cc1)=N2 | inactive
C=CCc1cc(S(=O)(=O)c2ccc(O)c(CC=C)c2)ccc1O | inactive
c1ccc2ncccc2c1 | inactive
CCN(CC)C(=S)SSC(=S)N(CC)CC | inactive
CC(C)c1nnc2ccc(-c3ocnc3-c3cc(F)ccc3F)cn12 | inactive
COS(C)(=O)=O | inactive
CCOc1ccc2[nH]cc(C(=O)NCc3ccccc3)c(=O)c2n1 | inactive
NC(=O)NN=Cc1ccc([N+](=O)[O-])o1 | inactive
CCCc1ccccc1 | inactive
CCCCC(CC)C(=O)OCCOCCOCCOC(=O)C(CC)CCCC (stereo unspecified) | inactive
CCCCCOC(C)=O | inactive
OCCOCCOCCO | inactive
CC(C)CCCCCCOC(=O)C1CCCCC1C(=O)OCCCCCCC(C)C (stereo unspecified) | inactive
CCc1ccc(O)c(C(C)(C)C)c1 | inactive
COc1cc2c(c(OC)c1OC)-c1ccc(OC)c(=O)cc1[C@@H](NC(C)=O)CC2 | inactive

Reference: PubChem BioAssay (EPA / NIEHS)
